High-throughput results deposited in PubChem BioAssay by The Scripps Research Institute Molecular Screening Center.
Compounds with a hit are over-represented: about 3.5% of the library has one in this group of screens.
TEAD-YAP inh = TEAD-YAP interaction inhibition. HEK-TIYL cells, TEAD-Gal4/YAP UAS-luciferase luminescence. inhibition, % at 9.12 µM. 640,000 tested, 1.4% active; in the data active = inhibition above about 32%;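 also: 0% = median of test compound wells and 100% = reference inhibitor wells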
MITF inh = human MITF inhibition, primary screen. O75030. AlphaScreen MITF homodimerization, bead proximity signal. inhibition, % at 2.6 µM. 650,000 tested, 0.91% active. AID 1259374; in the data active = inhibition above about 50%;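 also: 0% = vehicle wells with protein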
FBW7 activator = activators of human E3 ligase FBW7; Q969H0; AlphaScreen FBW7–phospho-cyclin E peptide binding, activator screen; normalized activity (activation), % at 26.1 µM; 650,000 tested, 0.13% active; in the data active = normalized activity above about 1.9%;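 also: purified mutant Fbw7 with reduced substrate affinity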
GPR151 ag = human GPR151 activation | activation, % at 11.2 µM | PathHunter beta-arrestin GPR151 cells, luminescence | 650,000 tested, 1% active | Q8TDV0 | AID 1508602; in the data active = activation above about 4.9%;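 also: 0% = median of compound wells and 100% = cells with positive control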
Target sequence (Q8TDV0 whole entry, looked up): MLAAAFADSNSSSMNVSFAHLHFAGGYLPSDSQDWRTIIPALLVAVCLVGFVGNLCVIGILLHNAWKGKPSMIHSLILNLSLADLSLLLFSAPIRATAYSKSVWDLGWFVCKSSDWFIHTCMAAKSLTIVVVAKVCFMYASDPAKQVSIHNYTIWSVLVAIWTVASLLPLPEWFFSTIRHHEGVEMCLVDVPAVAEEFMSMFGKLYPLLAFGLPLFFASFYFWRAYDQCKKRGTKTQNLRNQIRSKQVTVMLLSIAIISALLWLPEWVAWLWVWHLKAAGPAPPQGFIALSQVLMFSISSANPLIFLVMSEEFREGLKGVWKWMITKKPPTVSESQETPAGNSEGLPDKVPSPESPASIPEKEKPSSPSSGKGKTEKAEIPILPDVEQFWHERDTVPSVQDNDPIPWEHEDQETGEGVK
GPR151 confirm = human GPR151 activation, confirmation screen | shares compounds with GPR151 ag | 6,700 tested, under 10 active | GPR151 PathHunter beta-arrestin cells, luminescence, 90 min; % of EA-reagent control over plate median | activation, % at 11.2 µM;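 active = mean percent activation across replicates above the confirmation screen cutoff of 4.91%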
GPR119 counter = activates human GPR119 in a GPR151 counter-screen; 6,700 tested, 0.3% active; shares compounds with GPR151 ag; GPR119 PathHunter beta-arrestin cells, luminescence, 90 min; 0 = compound-well median, 100 = enzyme-acceptor control; activation, % at 11.2 µM;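 active = mean percent activation in the counterscreen above 29.09%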;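 also: counterscreen on off-target GPR119 to flag nonselective hits from the GPR151 activator screen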
Numbers without * were called inactive; nt = no result shown; ! = not active in a repeat.

SMILES	TEAD-YAP inh	MITF inh	FBW7 activator	GPR151 ag	GPR151 confirm	GPR119 counter
O=C(Nc1ccc(-c2cn[nH]c2)cc1)[C@@H]1Cc2ccccc2CN1	-5	13	0	0	nt	nt
COCCCNc1nc2nonc2nc1N1CCN(C2CCCC2)CC1	2	-1	0	5.7*	1	11
c1ccc(Oc2nc(NC3CC3)c3ncn(-c4ccsc4)c3n2)cc1	88*	-9	0	6.6*	4	46*
COc1ccc(Oc2nc(C)cc(C)n2)cc1	-10	4	1	-2	nt	nt
Cc1cc(C)c(C(=O)Nc2ccc3c(c2)OCCO3)c(C)c1	-8	-3	0	0	nt	nt
COc1cccc(NC(=O)Cn2c(=O)n(-c3ccc(C)c(F)c3)c(=O)c3sccc32)c1	1	5	0	0	nt	nt
CCOCCc1nnc(NC(=O)CC(c2ccccc2)c2ccccc2)s1	2	20	1	8.6*	0	9
O=C1CCCN1CCn1cnc2c(NCCOc3ccccc3)nc(N3CCc4ccccc4C3)nc21	10	0	0	15*	2	-8
CCNc1cc(N2CCN(C)CC2)c2noc3c2c1C(=O)c1ccccc1-3	5	16	0	-1	nt	nt
CCCCN(CC)c1cnn(-c2ccccc2)c(=O)c1N	-5	13	0	9.2*	0	-1
CCOC(=O)N1CCC(NC(=O)c2ccc(N3CC4CC(C3)c3cccc(=O)n3C4)c(NC(=O)c3ccncc3)c2)CC1 (centres undefined)	-5	-2	0	4.9*	-1	-12
C/C(=N\NC(=O)c1ccc(CN2c3cccc4cccc(c34)S2(=O)=O)cc1)c1ccco1	-2	4	0	2	nt	nt
Cc1ccc2c(CSc3n[nH]c(N)n3)cc(=O)oc2c1C	-22	-2	0	11*	0	9
CC1CCN(S(=O)(=O)N2CCC(C(=O)O)CC2)CC1	-5	0	0	-1	nt	nt
O=C1NC(=O)/C(=C\c2cn(Cc3ccccc3)c3ccccc23)N1	-1	5	0	1	nt	nt
CN(C)CCNC(=O)C12CCC3CC(CC(C3)C1)C2	-10	-6	0	0	nt	nt
C=CCc1cc(OC)ccc1OCCN1CCCCC1	-2	33	0	0	nt	nt
O=C(c1ccccc1Br)N1CCN(c2ccc([N+](=O)[O-])c(NCCc3ccccc3)c2)CC1	-3	6	0	-1	nt	nt
N#C/C(=C\c1ccc(-c2ccccc2C(=O)O)o1)C(=O)Nc1ccccc1	-29	-3	0	8.2*	-1	0
CCOC(=O)N1CCN(Cc2ccc3c(c2)CN(C(=O)Cn2ccc(C)n2)CCO3)CC1	5	12	0	0	nt	nt
CC(=O)c1cccc(S(=O)(=O)NCC(c2ccco2)N2CCCCC2)c1 (centres undefined)	10	-11	0	7.0*	0	0
CCOC(=O)c1ccccc1NC(=O)CN(c1ccc(Cl)c(Cl)c1)S(C)(=O)=O	6	21	0	18*	-1	-14
Cn1cccc1CN1CCN(C(=O)c2ccc([N+](=O)[O-])cc2)CC1	6	40	0	1	nt	nt
FC(F)(F)c1ccc(Cn2cnc3c(NC4CCN(Cc5ccccc5)CC4)nc(-c4csc5ccccc45)nc32)cc1	8	-3	0	7.0*	0	3
COc1ccc2oc(=O)c(-c3nnc(-c4ccccc4OC)o3)cc2c1	6	14	1	-1	nt	nt
SMILES	TEAD-YAP inh	MITF inh	FBW7 activator	GPR151 ag	GPR151 confirm	GPR119 counter
Cc1ccc(/C=C/C(=O)Nc2nc(C)c(C)s2)cc1	-46	4	0	2	nt	nt
COc1ccc(C(=O)Oc2cc(N)n(S(=O)(=O)c3ccc(C)cc3)n2)cc1OC	4	8	0	6.3*	0	10
COc1ccc(/C=C2/NC(=O)N(c3cccc(Cl)c3)C2=O)c(OC)c1	-6	18	0	5.7*	2	3
CCC(C)(C)C1CCc2c(sc(NC(=O)c3ccccc3OC)c2C(N)=O)C1 (centres undefined)	-3	-3	0	8.1*	0	5
CSc1cccc(N=CC2=C(O)CC(C)(C)CC2=O)c1	3	-11	0	7.1*	-1	-4
Cn1cc(CN2CCCC(CNS(=O)(=O)c3cccc4cccnc34)C2)cn1 (centres undefined)	1	5	0	8.1*	0	1
O=C(Nc1ncc(C(O)(C(F)(F)F)C(F)(F)F)s1)c1ccccc1Cl	-44	0	0	6.6*	2	3
CCc1nc2c(=O)[nH]c3ccccc3c2o1	5	4	0	-2	nt	nt
CCc1ccccc1Nc1nncc(=O)[nH]1	11	-1	0	7.2*	-2	-10
O=C(CC1Sc2ccccc2NC1=O)NCc1ccc2c(c1)OCO2 (centres undefined)	2	1	0	7.3*	-1	-11
CCCCc1ccc(-c2nc(C=Nc3ccccc3Cl)c(O)o2)cc1	2	7	0	0	nt	nt
COc1cc(CNC(=O)CCCC/C=C/C(C)C)ccc1O	-12	-7	0	7.6*!	0	-6
CCOC(=O)c1c(C)oc2nc(CCl)[nH]c(=O)c12	4	-4	0	12*	-1	-9
c1ccc(OCCNc2ncnc3nc(Nc4cnccn4)[nH]c23)cc1	4	4	0	5.7*	-2	-2
C#CCN(Cc1ccco1)C(=O)CC1(c2ccccc2F)CC(=O)N(CCOC)C1=O (centres undefined)	-1	11	0	6.7*	0	-1
Cc1ccc2[nH]c3c(c2c1)CCCC3NCc1ccc(F)cc1 (centres undefined)	49*	13	0	14*	0	-2
Nc1nccc(-c2cnc3nc(C4COc5ccc(C(=O)NCCc6cccnc6)cc5C4)[nH]c3c2)n1 (centres undefined)	-5	-6	1	1	nt	nt
COc1ccc(Nc2nc(Cl)c(C(F)(F)F)c(Cl)c2Cl)cc1	-2	13	0	2	nt	nt
COc1ccccc1Nc1cc(N2CCCCC2)c2nonc2c1[N+](=O)[O-]	-6	5	0	0	nt	nt
CCCOc1ccccc1/C=C1/C(=O)ON=C1C	6	19	0	7.4*	-1	-3
COc1ccc(O)c(C(=O)CC(=O)c2ccccc2Cl)c1	15	-10	0	-3	nt	nt
COc1ccccc1C(=O)Nc1ccc(N2CCCS2(=O)=O)cc1	-42	-7	0	-2	nt	nt
